PNC assembly inh = High Content Assay for Compounds that inhibit the Assembly of the Perinucleolar Compartment; PC3M PTB-GFP, PNC prevalence imaging, 16 h; hits give low values; activity change (PNC), negative = inhibition, % at 10 µM; actives 3.1% (n = 140,000); AID 2417, 2010;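 active means readout at or below -70, meaning at least 70% loss of cells showing the perinucleolar compartment, a nuclear body marking cancer cells; inconclusive means readout between -30 and a set limit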
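PC3M cells stably expressing PTB-GFP, 750–1000 cells/well, treated 16 h at 37 °C with compound (23 nl of library stock), in duplicate. After paraformaldehyde fixation and Hoechst stain, imaged at 20x; PNC prevalence scored by image analysis.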
ALDH1A1 block = qHTS Assay for Inhibitors of Aldehyde Dehydrogenase 1 (ALDH1A1). Purified ALDH1A1, NADH fluorescence, propionaldehyde substrate. Potency, µM (titrated, usually from 75.3 µM), hits mostly inhibitors. actives 7.3% (n = 220,000)
HPGD inh = qHTS Assay for Inhibitors of HPGD (15-Hydroxyprostaglandin Dehydrogenase); Potency, µM, most hits filed as inhibitors; AID 894, 2007; actives 4.3% (n = 150,000); purified HPGD, NADH fluorescence kinetic, PGE2 substrate
Target sequence (P15428 whole entry, looked up): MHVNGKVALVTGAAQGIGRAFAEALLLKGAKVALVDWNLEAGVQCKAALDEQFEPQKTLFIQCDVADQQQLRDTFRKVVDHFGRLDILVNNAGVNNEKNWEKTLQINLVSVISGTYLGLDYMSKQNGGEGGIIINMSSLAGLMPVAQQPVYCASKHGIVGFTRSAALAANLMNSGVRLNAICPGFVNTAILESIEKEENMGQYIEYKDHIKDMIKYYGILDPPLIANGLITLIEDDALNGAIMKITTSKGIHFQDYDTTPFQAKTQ
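NADH formation kinetics: reaction with 30 uM PGE2 and 1 mM NAD+ (final), 20 nM enzyme, Tris-HCl pH 8 with Tween 20, after 15 min compound preincubation at room temperature. Fluorescence change, last versus first of five reads.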
Large screens that a line does not name were inactive. The list is not random: actives were taken first. Their share in the collection is about 11%. Unless noted, the call rests on the fitted dose curve; in most records, active means well fitted inhibition curve with a large enough effect (not every such curve was filed as active); inconclusive means small, poorly fitted or top-dose-only effect, or another doubt; inactive means no such curve, though single readings can be large or run the other way.

Cc1ccc(Nc2c(-c3ccc(C)o3)nc3cnccn23)cc1	ALDH1A1 block inconclusive, HPGD inh inconclusive
COc1ccc2c(c1)c(CC(=O)O)c(C)n2Cc1ccc(Cl)cc1	ALDH1A1 block 25µM (no result: PNC assembly inh)
Clc1cccc(OCCN2CCNCC2)c1	ALDH1A1 block 17.8µM
NNC(=S)Nc1cc(S(=O)(=O)N2CCOCC2)ccc1N1CCOCC1	none (no result: PNC assembly inh, HPGD inh)
Cn1c(NC(=O)Cc2ccc(F)cc2)cc(=O)n(C)c1=O	ALDH1A1 block inconclusive
CC1=NOC(=O)/C1=C/c1ccc(N(C)C)cc1	none (no result: HPGD inh)
Cc1ccc(C)c(NC(=O)CCCCCCCCCCC2COCCO2)c1 (stereo not drawn)	PNC assembly inh inconclusive
COC(=O)CSc1nc2c(c(-c3ccco3)c1C#N)CCCC2	ALDH1A1 block 13µM, HPGD inh 13µM
CCCCCCCCCCCCC/C=C/[C@@H](O)[C@H](CO)NCCCCCCCC	none (no result: PNC assembly inh)
Cc1ccc2nc(-c3cccc(S(=O)(=O)N(C)C)c3)cn2c1	ALDH1A1 block inconclusive, HPGD inh inconclusive
CC(=O)c1ccc(NC(=S)Nc2cccc(S(=O)(=O)Nc3c(C)n(C)n(-c4ccccc4)c3=O)c2)cc1	ALDH1A1 block 25µM (no result: PNC assembly inh, HPGD inh)
Cc1cccc(Nc2nc(N)nc(CN3CCN(Cc4ccc5c(c4)OCO5)CC3)n2)c1	ALDH1A1 block 14.1µM
O=C(CSc1nnnn1C1CCCC1)Nc1ccc2c(c1)OCO2	PNC assembly inh inconclusive, ALDH1A1 block 11µM
N#CCCN(/N=C/c1cccnc1)C1=NS(=O)(=O)c2ccccc21	ALDH1A1 block 2µM (no result: PNC assembly inh, HPGD inh)
O=c1nc2n(c3ncccc13)CCCCC2	none (no result: PNC assembly inh, HPGD inh)
CCOc1ccccc1C(=O)N1CCC(n2nnc3cc(C(F)(F)F)ccc32)CC1	ALDH1A1 block 28.2µM
CCN=C(NCC)SC1CC(=O)N(c2cccc(OCC)c2)C1=O (stereo not drawn)	none
O=CNNC(=O)c1cccc([N+](=O)[O-])c1	none
CCOC(=O)N1CCN(Cc2nc3c(c(=O)n(C)c(=O)n3C)n2Cc2ccc(F)cc2)CC1	PNC assembly inh inconclusive
CN(C)c1ccc(CNCCC2(O)CCOC(C)(C)C2)cc1 (stereo not drawn)	ALDH1A1 block inconclusive
COc1cccc(Cn2cc(N)cn2)c1	none (no result: PNC assembly inh, HPGD inh)
O=C(OCC(=O)N1CCN(C(=O)c2ccco2)CC1)c1cc(-c2cccc(Br)c2)nc2ccccc12	none
Cn1c(O)c(N=N/C(=N/c2ccccn2)c2ccccn2)c2cc(Br)ccc21	ALDH1A1 block 14µM, HPGD inh 22µM (no result: PNC assembly inh)
O=C(CN(c1ccc(F)cc1)S(=O)(=O)c1ccccc1)NCc1ccco1	none
COc1cc(CC(=O)NCCc2ccc(S(N)(=O)=O)cc2)cc(OC)c1OC	none
O=C(NCc1ccccc1)c1cc2nc(C3CC3)cc(C(F)(F)F)n2n1	none
CCC(C)NC(=O)C1c2cc(OC)c(OC)cc2C(=O)N(C)C1c1ccc(OC)cc1 (stereo not drawn)	PNC assembly inh -100
O=C(CO/N=C/c1cccc([N+](=O)[O-])c1)Nc1ccc2ccccc2c1	ALDH1A1 block inconclusive
CCCCn1c(CNC(=O)C23CC4CC(CC(C4)C2)C3)nnc1SC(C)CC (stereo not drawn)	PNC assembly inh inconclusive
O=C(CSc1n[nH]c(-c2ccccc2)n1)c1ccc(O)c(O)c1	HPGD inh 3.5µM
CC1(C)CC(N(Cc2cccs2)C(=O)c2ccco2)CCO1 (stereo not drawn)	PNC assembly inh inconclusive, ALDH1A1 block 10µM
Cc1ccc(S(=O)(=O)CC(=O)N(C)C)cc1	PNC assembly inh -100
CCC1S/C(=N\S(=O)(=O)c2cccs2)N(C2CCCCC2)C1=O (stereo not drawn)	ALDH1A1 block 7.9µM
Cc1csc(NC(=O)c2cc3c(s2)CCCCC3)n1	PNC assembly inh inconclusive, ALDH1A1 block inconclusive, HPGD inh 25µM
O=C(CN1CCN(c2ccc(F)cc2)CC1)Nc1nnc(-c2ccccc2)s1	PNC assembly inh inconclusive, ALDH1A1 block 28µM
O=C(c1cc(Cl)nc2ccccc12)N1CCc2ccccc2C1	none (no result: PNC assembly inh, HPGD inh)
CCOc1ccc(-n2c(N)c(-c3nc4ccccc4n3C)c3nc4ccccc4nc32)cc1	PNC assembly inh inconclusive, HPGD inh inconclusive
C/C(CC1(O)C(=O)N(C)c2ccccc21)=N\O (stereo not drawn)	none
O=C(Cc1ccccc1)Nc1ccc(N2CCCC2)cc1	ALDH1A1 block inconclusive
Cc1ccc(NC(=O)c2ccc(Cl)cc2[N+](=O)[O-])nc1	none (no result: PNC assembly inh, HPGD inh)
COc1ccc(N(CC(=O)Nc2c(C)cccc2C)S(=O)(=O)c2ccccc2[N+](=O)[O-])c(OC)c1	none (no result: PNC assembly inh, HPGD inh)
CCOc1ccc(N2C(=O)CC(Sc3nccc(C)n3)C2=O)cc1 (stereo not drawn)	PNC assembly inh inconclusive, ALDH1A1 block inconclusive
COc1ccc2c(c1)C(=O)C(=O)N2	ALDH1A1 block 22µM
O=C(NC(=S)NCc1ccccc1)c1ccccc1F	ALDH1A1 block 32µM
CCc1nc2ccccc2n1Cc1cc(=O)n2cc(C)ccc2n1	ALDH1A1 block inconclusive, HPGD inh inconclusive
CN1/C(=C/C=C(C#N)C#N)C=Cc2ccccc21	none (no result: PNC assembly inh, HPGD inh)
O=C(NCc1ccc2c(c1)OCO2)C1CC(c2ccccc2O)=NO1 (stereo not drawn)	ALDH1A1 block 11µM
Cc1ccc(-c2nc3s/c(=C\c4ccco4)c(=O)n3n2)cc1	none
C/C(=N\NC(N)=O)C1(C)CCCCC1	ALDH1A1 block 25µM
COc1cc(C2CC(=O)c3cnc(N4CCN(Cc5ccccc5)CC4)nc3C2)cc(OC)c1OC (stereo not drawn)	ALDH1A1 block inconclusive, HPGD inh inconclusive
O=C(NNC(=O)c1ccccc1Cl)c1cccs1	none
O=[N+]([O-])c1cccc(-c2ccc(/C=N/n3c(-c4ccccc4)n[nH]c3=S)o2)c1	PNC assembly inh inconclusive, HPGD inh inconclusive
COc1ccc(-n2c(Cc3cccn3C)nnc2SCC(=O)Nc2cccc(C)c2C)cc1	ALDH1A1 block 14µM
CC(C)OC(=O)/C(=C\c1cccnc1)NC(=O)c1ccccc1	none (no result: PNC assembly inh, HPGD inh)
O=C(c1ccco1)N1CCC2(CCCN(c3ccccn3)C2)CC1	ALDH1A1 block inconclusive (no result: PNC assembly inh)
COc1ccc(OCCC(=O)N2CCOCC2)cc1	none (no result: PNC assembly inh, HPGD inh)
Cc1nc([N+](=O)[O-])cn1Cc1cccc([N+](=O)[O-])c1	none (no result: PNC assembly inh, HPGD inh)
N#C/C(=C/c1ccc(Sc2nc3ccccc3[nH]2)o1)c1cccc(Br)c1	ALDH1A1 block inconclusive, HPGD inh inconclusive
Cc1ccc(S(=O)(=O)/N=S(/c2ccccc2)C(C)C)cc1 (stereo not drawn)	ALDH1A1 block 19µM (no result: PNC assembly inh, HPGD inh)
COCCOC(=O)c1c(C)n(C)c2ccc(OC(=O)c3ccco3)cc12	none
Cc1nc(SCC(=O)c2cccs2)c2oc3ccccc3c2n1	HPGD inh 12.6µM
Cc1cccc(-c2nsc(SCC(=O)NCC3CCCO3)n2)c1 (stereo not drawn)	ALDH1A1 block 20µM (no result: PNC assembly inh, HPGD inh)
COc1ccc(/C=C/CN2CCN(Cc3ccc(F)cc3)C(CCO)C2)cc1 (stereo not drawn)	none (no result: PNC assembly inh, HPGD inh)
CC(CCC(=O)O)(c1cc(Br)c(O)c(Br)c1)c1cc(Br)c(O)c(Br)c1	none (no result: PNC assembly inh)
S=c1[nH]nc(-c2ccc3ccccc3n2)n1-c1ccc(Cl)cc1	ALDH1A1 block inconclusive, HPGD inh 10µM
CCCn1c(=O)c(C(=O)Nc2nnc(CC)s2)c(O)c2ccccc21	none
CCCOc1ccc(C2=NNC(=O)CC2)cc1	none
CC(=O)c1c(C)oc2ccc(NS(=O)(=O)c3cccs3)cc12	none (no result: PNC assembly inh, HPGD inh)
CSc1nncc(/C(C)=N\Nc2cccc(C)c2)n1	ALDH1A1 block 8.9µM
O=C1c2ccccc2S(=O)(=O)N1CC(O)Cn1ccc2ccccc21 (stereo not drawn)	ALDH1A1 block 12.6µM

Screening data: PubChem, National Center for Advancing Translational Sciences (NCATS)
